Screening results deposited in PubChem BioAssay by National Center for Advancing Translational Sciences (NCATS).
hNpr1 antagonist = blocks ANP-stimulated signaling of human Npr1 receptor; HEK293 hNpr1 GloSensor cGMP, ANP-stimulated luminescence; hit rate 1.6% among 76,000; P16066; Potency, µM (series often up to 46.3 µM), without a hit: at the top dose activity change, negative = inhibition, usual class: inhibitors; AID 1347048; calls by dose curve; further: nearly all actives have a fitted effect of over 60% in size
Target sequence (P16066 whole entry, looked up): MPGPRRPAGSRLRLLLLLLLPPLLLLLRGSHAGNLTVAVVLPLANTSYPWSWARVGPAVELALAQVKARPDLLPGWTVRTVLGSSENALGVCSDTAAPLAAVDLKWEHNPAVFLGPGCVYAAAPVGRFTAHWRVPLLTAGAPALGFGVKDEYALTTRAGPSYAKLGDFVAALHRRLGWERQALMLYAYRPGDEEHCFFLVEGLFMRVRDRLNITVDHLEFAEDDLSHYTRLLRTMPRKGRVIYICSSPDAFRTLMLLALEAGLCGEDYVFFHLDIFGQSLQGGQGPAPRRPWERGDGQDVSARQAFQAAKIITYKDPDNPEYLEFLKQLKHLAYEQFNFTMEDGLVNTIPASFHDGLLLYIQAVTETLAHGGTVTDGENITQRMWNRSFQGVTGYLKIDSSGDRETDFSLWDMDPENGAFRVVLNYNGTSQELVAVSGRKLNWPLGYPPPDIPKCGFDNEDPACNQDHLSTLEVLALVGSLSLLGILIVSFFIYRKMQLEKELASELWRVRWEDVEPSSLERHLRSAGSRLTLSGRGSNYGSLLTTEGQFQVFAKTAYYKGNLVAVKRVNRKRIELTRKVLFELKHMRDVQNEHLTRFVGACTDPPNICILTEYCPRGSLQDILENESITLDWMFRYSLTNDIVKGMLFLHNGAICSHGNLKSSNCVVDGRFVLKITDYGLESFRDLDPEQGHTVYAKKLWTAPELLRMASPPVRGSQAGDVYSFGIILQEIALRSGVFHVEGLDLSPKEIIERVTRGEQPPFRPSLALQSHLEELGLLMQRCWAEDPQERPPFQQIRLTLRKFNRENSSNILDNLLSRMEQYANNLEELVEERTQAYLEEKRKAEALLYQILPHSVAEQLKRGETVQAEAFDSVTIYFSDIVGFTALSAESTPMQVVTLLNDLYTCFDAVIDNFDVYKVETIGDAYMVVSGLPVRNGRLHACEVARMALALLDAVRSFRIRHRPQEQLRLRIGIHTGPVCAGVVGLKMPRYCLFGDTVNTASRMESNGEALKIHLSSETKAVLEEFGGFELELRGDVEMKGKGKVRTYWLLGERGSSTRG
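HEK293 cells stably expressing human Npr1 and cGMP GloSensor pGS-40F, loaded 2 h with 2% GloSensor reagent, given compound 30 min at room temperature. Luminescence read before and 20 min after 0.1 nM hNppA.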
FLuc inh = Photinus pyralis luciferase inhibition; hit rate 2.5% among 76,000; Potency, µM (series often up to 115 µM), usual class: inhibitors; purified P. pyralis luciferase, luminescence, biochemical; P08659; further: nearly all actives have a fitted effect of over 65% in size
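Luminescence read by CCD imager after adding enzyme (10nM final) to wells holding compound, titrated in qHTS. Substrates 10uM each D-luciferin and ATP; buffer 50mM Tris acetate pH 7.5, 10mM Mg acetate, Tween-20, BSA.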
NIH3T3 tox = NIH 3T3 cell cytotoxicity; NIH 3T3 viability, CellTiter-Glo ATP luminescence, 48-72 h; Potency, µM (series often up to 96.7 µM), inactives show at the top dose activity change, negative = cytotoxicity, hits mostly inhibitors; hit rate 4.3% among 94,000; AID 1345082; further: nearly all actives have a fitted effect of over 55% in size
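First NIH 3T3 cells are plated at 400 cells/well; next compound is pinned in; then plates incubate 48 or 72 hr at 37 °C; finally CellTiter-Glo is added and luminescence read after 10 min.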
HEK293 tox = HEK 293 cell cytotoxicity. AID 1345083. Potency, µM (doses to about 115 µM), for the others: top-dose activity change, negative = cytotoxicity, hits mostly inhibitors. hit rate 6.6% among 94,000. HEK 293 viability, ATP luminescence (CellTiter-Glo), 48-72 h; further: nearly all actives have a fitted effect of over 60% in size
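Cytotoxicity was scored by loss of ATP-coupled luminescence (CellTiter-Glo) in HEK 293 cells. Compound treatment ran 48 or 72 hr at 37 degree Celsius, 5% CO2, 95% humidity.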
The depositor's hits bear a star; i = inactive; ? = inconclusive; nt = no result shown; [ ] = another dose, or the depositor's remark. Hits are enriched below; roughly 11% of the tested compounds scored in any of these assays. Unless noted, the call rests on the fitted dose curve; in most records, active means well fitted curve in the direction sought with a large enough effect; inconclusive means small, poorly fitted or top-dose-only effect, or another doubt; inactive means no such curve, though single readings can be large; an effect the other way counts as inactive or inconclusive. On the % scale 0 is the no-effect control and ±100 the full control effect; potency means the concentration at half of the fitted maximal effect.

SMILES	hNpr1 antagonist	FLuc inh	NIH3T3 tox	HEK293 tox
O=C(c1ccccc1)N1CCc2nc(-c3ccccc3)nc(-c3ccc(Cl)cc3)c2C1	0%	i	?	?
O=C(CCc1ccccc1)N1CCCC(n2cc(-c3nc(-c4ccccc4)no3)nn2)C1 (stereo not drawn)	?	?	?	45µM*
CC[C@H]1CN(C(=O)c2ccc(F)cc2)CC[C@H]1CC(=O)NCc1cccs1	-3%[70.6 µM]	i	?	-9%[172 µM]
Cc1ccc(SC2CCN(Cc3cc4n(n3)CCNC4)CC2)cc1	1%	i	14µM*	14µM*
CS(=O)(=O)N1C[C@@H](COCC2CC2)[C@H](c2ccccn2)C1	-3%	i	-4%	-1%
CC1=C[C@@H](CNC(C)C)[C@H](C(C)C)C[C@H]1Cc1nnc(C(C)(C)C)o1	-3%[70.6 µM]	i	-5%[138 µM]	-1%[172 µM]
COc1ccc(C2(C(=O)NC3CCCc4c3[nH]c3c(Cl)cccc43)CCOCC2)cc1 (stereo not drawn)	?	i	22µM*	45µM*
CC1=C[C@@H](CN2C(=O)C(C)=C(C)C2=O)[C@H](C(C)C)C[C@H]1Cc1nc2c(C)cccc2[nH]1	?	i	22µM*	35µM*
Cc1ccc(-n2nc(C)c([C@@H]3C=C[C@@H](NCc4cccc(C#N)c4)C3)c2C)cc1Cl	?	?	?	25µM*
O=C(c1ccc(C(F)(F)F)cc1)N1CCc2nc(-c3ccc(Cl)cc3)nc(-c3ccccc3)c2C1	7%	i	-18%	20µM*
O=C(O)CCn1ncc2cc(OCC3CCN(C(=O)CC4CC4)CC3)ccc21	6%[70.6 µM]	?	50µM*	3%[172 µM]
COc1cc(NC(=O)CCN2CCCCCC2=O)ccc1NC(=O)C(C)(C)C	10%	i	-26%	0%
COCC(=O)N1CCC(C2CCN(S(=O)(=O)c3ccccc3)C2)CC1 (stereo not drawn)	4%	i	-13%	16%
Cn1ccc(Nc2nccc3c(=O)cc(-c4cccnc4)oc23)n1	-2%[70.6 µM]	i	40µM*	-6%[172 µM]
O=C(NC[C@H]1Cn2c(-c3ccc(Cl)cc3)cnc2CO1)c1cccnc1	-4%[70.6 µM]	?	?	22µM*
COC(=O)[C@@H]1Cc2ncn(Cc3ccc(Cl)cc3)c2CN1Cc1cccs1	?	i	89µM*	?
COc1ccc(NC(=O)Cn2c(C)cc3nc4n(c(=O)c32)CCC4)c(OC)c1	4%	i	i	0%
C=CCNC(=O)c1cc2cccnn2n1	17%[70.6 µM]	?	-5%[174 µM]	-2%[230 µM]
O=C(NCCNC(=O)c1ccccc1Cl)c1ccc(-c2cncnc2)cc1	nt	nt	2%	i
Cc1noc(C)c1-c1cc2c(cc(C)n2C)c(NCc2ccncc2)n1	5%[70.6 µM]	i	?	?
CCCCN1C(=O)c2ccccc2C(C(=O)Nc2nc(C)cs2)C12CCCC2 (stereo not drawn)	-2%	i	-2%	-16%
Cc1nn(-c2ccccc2)c(C)c1[C@@H]1C=C[C@@H](NCc2cccc(C#N)c2)C1	-13%[70.6 µM]	i	?	63µM*
COc1ccccc1-c1nc(N2CCOCC2)cc2c1CN(Cc1cnn(C)c1)C2=O	2%[70.6 µM]	i	25µM*	-12%[172 µM]
COc1ccc(C(=O)N2CCN(Cc3ccc(=O)n(C)c3)CC2)cc1F	2%	40µM*	-6%	-19%
CC[C@H]1CN(C(=O)Nc2cccc(C(F)(F)F)c2)CC[C@H]1CC(=O)NCc1ccc(OC)cc1	?	i	?	40µM*
SMILES	hNpr1 antagonist	FLuc inh	NIH3T3 tox	HEK293 tox
O=C(NCC(=O)N1CCCCC1)c1ccc(-c2cnc3ccccc3c2)cc1	nt	nt	?	45µM*
COc1ccccc1-c1cnc(Nc2cccnc2)c2c1CCO2	?	?	?	79µM*
COc1ccc(CN2CC(Oc3ccccc3C(=O)NC3CC3)C2)cc1OC	-13%	i	-14%	-2%
O=c1cc(-c2cccnc2)oc2c(-c3ccccc3F)nccc12	1%[70.6 µM]	i	20µM*	?
COc1ccc(Cn2c(=O)c(C(=O)NCCc3ccc(Cl)cc3)nc3cccnc32)cc1	nt	nt	-14%	-1%
CCNC(=O)Cc1ccc(N(Cc2cccc(F)c2)C(=O)c2ccco2)cc1	-3%	i	-17%	?
CCOc1ccccc1NC(=O)N1CCCC(c2noc(COc3ccccc3F)n2)C1 (stereo not drawn)	-3%	i	?	?
N#Cc1cccc(C(=O)N2CCCCCCNC(=O)[C@@H]3C[C@@H](c4nc(-c5cnccn5)no4)C[C@@H]32)c1	-3%	i	-22%	-19%
COCC(=O)N1CCCN(CCc2ccccc2)c2ccccc21	-12%	i	-29%	35µM*
CC(C)S(=O)(=O)N1CCC(N2C(=O)C3(CCCC3)C2c2ccccc2)CC1 (stereo not drawn)	3%	i	?	?
CCOc1ccc(-c2cc3c(=O)n(CCNC(=O)C4(c5ccccc5)CC4)ccn3n2)cc1	0%	25µM*	i	i
O=C(Nc1ccc(F)cc1)N1Cc2[nH]cnc2C[C@H]1c1nc(-c2ccc(F)cc2)no1	-15%[70.6 µM]	?	?	?
c1ccc(CN2CCC(Oc3nccnc3N3CCc4ccccc43)C2)nc1 (stereo not drawn)	0%	i	?	40µM*
Cc1ccc(CC(=O)N2CCC(c3n[nH]c(=O)n3-c3ccccc3)CC2)cc1	0%	i	35µM*	-7%
COc1ncccc1-c1cc(C(=O)N2CCCC(OC)C2)c2c(c1)ncn2C (stereo not drawn)	3%[70.6 µM]	i	89µM*	-20%[172 µM]
COc1ccc(NC(=O)O[C@@H]2CO[C@H]3[C@@H]2OC[C@@H]3NC(=O)Nc2cccc(C#N)c2)cc1	1%	i	-9%	-13%
CNC(=O)CCn1ncc2cc(OCc3ccccc3-c3cc(F)ccc3OC)ccc21	-19%[70.6 µM]	40µM*	?	79µM*
O=C1NCc2ccccc2CC12CCN(Cc1ccc(-c3ccccc3)cc1)CC2	nt	nt	25µM*	32µM*
COc1cccc(CC(=O)N2CCC3(CC2)OC(=O)N(Cc2ncccn2)C3(C)c2ccccc2)c1 (stereo not drawn)	0%	i	?	i
O=C(NCCc1ccc(Cl)cc1)c1nc2cccnc2n(Cc2ccccc2)c1=O	nt	nt	?	89µM*
O=C(c1ccccc1)N1CCCN(c2ccnc3ccnn23)CC1	nt	nt	-18%[138 µM]	?
COc1ccc(Nc2ccnc(N3CCC(NC(=O)c4ccccn4)CC3)n2)cc1	nt	nt	40µM*	?
O=C(c1cccc(Br)c1)N1CCC([C@@H]2CNC[C@H]2CO)CC1	10%	i	-10%	-13%
O=[N+]([O-])c1cccc(-c2noc([C@@H]3Cc4nc[nH]c4CN3CC3CCCCC3)n2)c1	-14%[70.6 µM]	i	71µM*	56µM*
COc1ccc(C(=O)N2CCCC(C(=O)NCc3ccccc3)CCNC(=O)CC2)c(OC)n1 (stereo not drawn)	4%	i	-13%	-2%
Fc1cccc(CN2CCNc3cc(Nc4ccccc4)ncc3C2)c1	-22%[70.6 µM]	32µM*	45µM*	40µM*
O=C(Nc1cc(F)c(F)c(F)c1)N1CCC(OC2CCN(Cc3ccccc3)CC2)CC1	-16%	i	35µM*	?
O=C(C1CCN(c2nccc(Nc3ccccc3F)n2)CC1)N1CCOCC1	nt	nt	-29%	-18%
